The text below walks through data of PubChem BioAssay (NCI).

Structures are written as SMILES. About 83,000 compounds went through this panel and 20% of them were active in at least one assay; those are over-represented in the sample as a whole.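 Step 1: grow cells in 96-well plates. Step 2: add test compound at a single concentration. Step 3: incubate 48 h. Step 4: record percent growth.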 Values without a mark were called inactive. The source made the active and inactive calls.

The test system of this assay is MDA-MB-468 breast. The assay can be described thus: NCI-60 one-dose screen, 48 h (100 = growth as untreated, 0 = no growth, -100 = all killed). Particulars: 10 µM unless noted. The protocol:
Growth inhibition of the MDA-MB-468 human Breast tumor cell line is measured as a screen for anti-cancer activity. Cells are grown in 96 well plates and exposed to the test compound for 48 hours. Compounds are tested at a single concentration, which is 10^-5 M for most compounds. The reported endpoint is percent growth (GI% or GIPRCNT), where numbers from 0 - 100% represent growth inhibition, and numbers from -100% - 0 represent cell death. For example, a value of 40 represents 60% growth inhibition. A value of 0 means no net growth occurred over the course of the experiment. A value of -40 indicates 40% of cells at the beginning of the experiment died by the end of the experiment. A value of -100 means all cells are dead at the end of the experiment.
NCI-60 Human Tumor Cell Lines Screen was performed using the standard one-dose NCI protocol, which is described in more detail at https://dtp.cancer.gov/discovery_development/nci-60/default.htm.
Compounds with GIPRCNT values below 10 were considered active. Activity score was based on GIPRCNT using the following formula: […]
Score is 0 for GIPRCNT values of 100 or above, 50 for GIPRCNT values of 0, and 100 for GIPRCNT values of -100.
As to `COc1ccc(C(=O)/C=C/c2cccnc2)cc1S(N)(=O)=O`, the growth was 20.5%. The result for `COc1cc(C2CC(c3cc(OC)c(OC)c(OC)c3)=Nc3c(N)nc(N)nc3N2)ccc1Oc1nc(NCCO)nc(N2CCOCC2)n1` (stereo not given) reads 81.2%; that for `COc1cc(OC)cc(-c2cc3ccc(N(C)C)cc3c(=O)[nH]2)c1`, 40.2%.

Turning to `CC(=O)Nc1cccc(-c2nc3cc(-c4ccc(O)cc4)ccc3n2C)c1`, the growth is 7.83% (active). Under `COc1ccc2[nH]c(O)c(N=NC(=O)Cn3c(-c4ccccc4)nc4cc(C)ccc43)c2c1` stands 34.4%; under `CCCn1cc(-c2nc(Nc3ccc(C(=O)NCCCCNc4cccc5c4C(=O)N(C4CCC(=O)NC4=O)C5=O)cc3)nc3[nH]ccc23)cn1` (stereo not given), -36.3% (active); under `S=c1c2ccccc2nc2n1CCc1c-2[nH]c2ccccc12`, 47.9%.

For `O=C(O)c1cccc(-c2ccc(/C=N/NC(=O)c3[nH]c4ccc(Br)cc4c3-c3ccccc3)o2)c1`, the growth is -12.6% (active). The result for `C=C1CCC2C3(C)COC(c4ccccc4)OC3CCC2(C)C1CC(NCc1ccccc1)C1=CCOC1=O` (stereo not given) reads 49.3%.

With `O=C1NC(=O)c2c1c1c3cc(Br)ccc3[nH]c1c1oc3ccc(F)cc3c21`, the growth is -51.8% (active). Take `Cc1cc(=O)oc2cc(OCCOc3ccc(/C=C/C(=O)Nc4ccccc4N)cc3)ccc12`: the growth was -45% (active). Under `Clc1cccc(-c2ccc(OCCCN3CCN(c4ccncc4)CC3)cc2)c1` stands -62.3% (active). Regarding `CC1=C(C(=O)c2ccccc2)C(c2ccc(-n3cncn3)cc2)n2c(nc3ccccc32)N1` (stereo not given), the growth was 95.6%. As to `CN(C)c1nc(NCCNS(=O)(=O)c2ccc(C(=O)/C=C/c3ccc(F)cc3)cc2)nc(Nc2ccc(F)cc2)n1`, the growth was -82.8% (active).

For the compound `COc1ccc(-c2nnc3ccc(N/N=C/c4ccc(O)cc4)nn23)cc1`, the growth was 48.2%. Under `N/C(=N\c1nc2ccccc2s1)NC(=O)NCCCCCCO` stands 2.33% (active); under `COc1cc2oc(-c3cccc(C(=O)Nc4ccc(Cl)cc4)c3)cc(=O)c2c(OCCNC(=O)[C@H](CCC(=O)OC(C)(C)C)NC(=O)OC(C)(C)C)c1OC`, 105%. Under `CC(=O)Nc1cccc(Nc2nc(N[C@H]3CCCc4ccccc43)c3ccccc3n2)c1` stands 101%; under `S=C(NCCc1ccccc1)Nc1ccc(OCc2nc3ccccc3[nH]2)cc1`, 99.5%.

For `CN(C)c1nc(NCCNS(=O)(=O)c2ccc(C(=O)/C=C/c3ccc(C(F)(F)F)cc3)cc2)nc(Nc2ccc(F)cc2)n1`, the growth was -23.6% (active). Under `O=C1N/C(=N\c2nccs2)S/C1=C\C=C/c1ccccc1` stands 44.2%. In the case of `Cn1cc(-c2nc(N)nnc2-c2c[nH]c3ccc(Br)cc23)c2cccnc21`, the growth is 44.6%. Under `COc1cc(OC)cc(C(=O)Nc2cccc(-c3cn(-c4ccc(S(N)(=O)=O)cc4)nn3)c2)c1` stands 95.4%; under `O=c1c2ccccc2nc(-c2ccccc2)n1/N=C/c1ccc2ccccc2c1`, 67.2%. Under `COc1ccc(CCC2c3c(cc4c(c3OC)OCO4)CCN2C)cc1` (stereo not given) stands -81.5% (active).

`COc1cc2c(c(OC)c1OC)C(=O)CC(c1cccc(NC(=O)c3cccc(NC(=O)[C@H](C)NC(=O)OC(C)(C)C)c3)c1)O2` (stereo not given in full): the growth was 58.1%. Turning to `O=C(COc1ccc(NC(=O)Nc2ccc(Cl)cc2)cc1)N/N=C/c1ccccc1`, the growth is -94.4% (active). The result for `Cc1ccc(C(=O)CSc2nc3ccc(F)cc3c(=O)n2-c2ccc(Cl)cc2)cc1` reads 44.7%. The result for `COc1ccc(-c2nc3ccc(C(=O)NN4C(=O)c5ccc([N+](=O)[O-])cc5C4=O)cc3[nH]2)cc1` reads 89.7%; that for `CCCCSc1nc(Nc2ccc(S(N)(=O)=O)cc2)c(C#N)c(-c2ccc(Cl)cc2)n1`, 76%. The result for `COc1ccc(-c2ccnc(SCc3cc4cc(OC)ccc4[nH]c3=O)n2)cc1` reads -26.3% (active); that for `COc1ccc(C(=O)/C=C/c2cccc(Cl)c2Cl)cc1S(N)(=O)=O`, -16.4% (active); that for `Cc1ccccc1[C@H]1C(C(=O)c2ccc(Cl)cc2)C2(N[C@@H]1c1ccccc1)C(=O)Nc1ccccc12` (stereo not given in full), -25.6% (active). In the case of `CCC(C)(C)c1ccc(OCCCCN2CCN(c3ccncc3)CC2)cc1`, the growth is -67.2% (active). Under `N/C(=N\c1nc2ccccc2s1)NC(=O)Nc1ccccc1Br` stands -29.3% (active).

As for `N#Cc1c(-c2cccnc2)cc(-c2ccc3ccccc3c2)[nH]c1=O`, the growth was 94.1%. In the case of `Cn1cc(-c2cc3nc(-c4cn(C)c5ncccc45)cc(N)n3n2)c2ccccc21`, the growth is -24.7% (active). Take `COc1c(F)ccc(C(=O)Nc2ccc3nc(NC(=O)C4CCCN(S(=O)(=O)c5cccc(Cl)c5)C4)sc3c2)c1F` (stereo not given): the growth is 88.8%. The result for `CNS(=O)(=O)c1ccc(Nc2ccc(C(F)(F)F)cc2)c(-c2cn(C)cn2)c1` reads -1.31% (active); that for `O=C(c1ccc(OCCN2CCOCC2)cc1)C1[C@H](c2ccc(Cl)cc2)[C@@H](c2ccccc2)NC12C(=O)Nc1ccc(Br)cc12` (stereo not given in full), -8.11% (active).
